# PubChem BioAssay AID1159580 (chemical genetic matrix, 2015)
# Screen size: about 5,500 compounds; about 2,000 (36%) were called active. About 18% were inconclusive and are not listed. This is one part of the list. Unmarked numbers belong to inactive results. Rule as the data show it: active = normalized growth mostly below about 0.91 (no sharp cut-off); inconclusive = no clear call, values can overlap the other calls; inactive = mostly above about 0.92.
# Experiment: chemical genetic growth profiling, strain panel (AID 1159580);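 also: tested at 20 µM; growth read once vehicle control cultures reached saturation at 30 °C; 1 = growth at the plate median or of vehicle wells; lower values mean less growth of the strain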
# Conditions: S. cerevisiae deletion strains, growth OD
# [1] = locus YDL101C, strain DUN1, active compounds read low
# [2] = locus YHR030C, strain SLT2, active compounds read low
# [3] = locus YAL013W, strain DEP1, active compounds read low
# [4] = locus YBR229C, strain ROT2, active compounds read low
# [5] = locus YDR150W, strain NUM1, active compounds read low
# [6] = locus YEL061C, strain CIN8, active compounds read low
# [7] = locus YGR078C, strain PAC10, active compounds read low
# [8] = locus YHR087W, strain rtc3, active compounds read low
# [9] = locus YJR043C, strain POL32, active compounds read low
# [10] = locus YJR075W, strain HOC1, active compounds read low
# [11] = locus YKL190W, strain CNB1, active compounds read low
# [12] = locus YLR039C, strain RIC1, active compounds read low
# [13] = locus YLR058C, strain SHM2 (second series), active compounds read low
# [14] = locus YLR085C, strain ARP6, active compounds read low
# [15] = locus YLR262C, strain YPT6, active compounds read low
# [16] = locus YML094W, strain GIM5, active compounds read low
# [17] = locus YMR219W, strain ESC1, active compounds read low
# [18] = locus YMR263W, strain SAP30, active compounds read low
# [19] = locus YNL128W, strain TEP1, active compounds read low
# [20] = locus YNL153C, strain GIM3, active compounds read low
# [21] = locus YNL298W, strain CLA4 (second series), active compounds read low
# [22] = locus YNL322C, strain KRE1, active compounds read low
# [23] = locus YNR030W, strain Alg12, active compounds read low
# [24] = locus YPL055C, strain LGE1, active compounds read low
# [25] = locus YPL241C, strain CIN2, active compounds read low
# [26] = locus YPR135W, strain CTF4, active compounds read low
# [27] = locus YMR307W, strain GAS1, active compounds read low
smiles,measurement,setting,value
Cc1oc(C(C)(C)C)cc1-c1cc(NC(=O)c2ccccc2)n[nH]1,normalized growth,"locus YAR019C, strain CDC15, active compounds read low",0.965
same,normalized growth,"locus YBL105C, strain PKC1, active compounds read low",0.98
same,normalized growth,"locus YBR135W, strain CKS1, active compounds read low",0.974
same,normalized growth,"locus YBR136W, strain MEC1, active compounds read low",0.975
same,normalized growth,"locus YBR160W, strain CDC28, active compounds read low",0.97
same,normalized growth,"locus YDL017W, strain CDC7, active compounds read low",0.99
same,normalized growth,"locus YDL028C, strain MPS1, active compounds read low",0.948
same,normalized growth,[1],0.994
same,normalized growth,"locus YDL108W, strain KIN28, active compounds read low",0.972
same,normalized growth,"locus YDL132W, strain cdc53, active compounds read low",0.993
same,normalized growth,"locus YDL214C, strain PRR2, active compounds read low",0.913
same,normalized growth,"locus YDR052C, strain DBF4, active compounds read low",0.984
same,normalized growth,"locus YDR054C, strain cdc34, active compounds read low",0.966
same,normalized growth,"locus YDR226W, strain ADK1, active compounds read low",0.962
same,normalized growth,"locus YDR477W, strain SNF1, active compounds read low",0.924
same,normalized growth,"locus YER123W, strain YCK3, active compounds read low",0.885
same,normalized growth,"locus YER133W, strain GLC7, active compounds read low",0.957
same,normalized growth,"locus YFL009W, strain cdc4, active compounds read low",0.951
same,normalized growth,"locus YFL029C, strain CAK1, active compounds read low",0.962
same,normalized growth,"locus YFR003C, strain YPI1, active compounds read low",0.988
same,normalized growth,"locus YFR019W, strain FAB1, active compounds read low",0.921
same,normalized growth,"locus YFR028C, strain CDC14, active compounds read low",0.961
same,normalized growth,"locus YGR040W, strain KSS1, active compounds read low",0.94
same,normalized growth,"locus YGR052W, strain FMP48, active compounds read low",0.93
same,normalized growth,"locus YGR092W, strain DBF2, active compounds read low",0.743
same,normalized growth,[2],0.611 (active)
same,normalized growth,"locus YHR079C, strain IRE1, active compounds read low",0.695
same,normalized growth,"locus YHR082C, strain KSP1, active compounds read low",0.81
same,normalized growth,"locus YHR205W, strain SCH9, active compounds read low",0.849
same,normalized growth,"locus YIL147C, strain SLN1, active compounds read low",0.966
same,normalized growth,"locus YJL095W, strain BCK1, active compounds read low",0.822
same,normalized growth,"locus YJL128C, strain PBS2, active compounds read low",0.908
same,normalized growth,"locus YJL157C, strain FAR1, active compounds read low",0.909
same,normalized growth,"locus YJR016C, strain ILV3, active compounds read low",0.981
same,normalized growth,"locus YJR066W, strain TOR1 (second series), active compounds read low",0.883
same,normalized growth,"locus YJR066W, strain TOR1, active compounds read low",0.798
same,normalized growth,"locus YKL048C, strain ELM1, active compounds read low",0.943
same,normalized growth,"locus YKL067W, strain YNK1, active compounds read low",0.899
same,normalized growth,"locus YKL101W, strain HSL1, active compounds read low",0.878
same,normalized growth,"locus YKL193C, strain SDS22, active compounds read low",0.98
same,normalized growth,"locus YKL203C, strain TOR2, active compounds read low",1.01
same,normalized growth,"locus YLR113W, strain HOG1, active compounds read low",0.778 (active)
same,normalized growth,"locus YLR133W, strain CKI1, active compounds read low",0.911
same,normalized growth,"locus YLR403W, strain SFP1, active compounds read low",0.925
same,normalized growth,"locus YML070W, strain DAK1, active compounds read low",0.872
same,normalized growth,"locus YMR001C, strain CDC5, active compounds read low",0.95
same,normalized growth,"locus YMR205C, strain PFK2 (second series), active compounds read low",0.922
same,normalized growth,"locus YMR277W, strain FCP1, active compounds read low",0.95
same,normalized growth,"locus YNL006W, strain LST8, active compounds read low",0.962
same,normalized growth,"locus YNL020C, strain ARK1, active compounds read low",0.903
same,normalized growth,"locus YNL161W, strain CBK1, active compounds read low",0.976
same,normalized growth,"locus YNL183C, strain NPR1, active compounds read low",0.963
same,normalized growth,"locus YNL207W, strain RIO2, active compounds read low",0.969
same,normalized growth,"locus YNL222W, strain SSU72, active compounds read low",0.969
same,normalized growth,"locus YNL307C, strain MCK1 (second series), active compounds read low",0.876
same,normalized growth,"locus YOL078W, strain AVO1, active compounds read low",0.981
same,normalized growth,"locus YOL136C, strain PFK27, active compounds read low",0.866
same,normalized growth,"locus YOR061W, strain CKA2, active compounds read low",0.91
same,normalized growth,"locus YOR119C, strain RIO1, active compounds read low",0.928
same,normalized growth,"locus YOR231W, strain MKK1, active compounds read low",0.791
same,normalized growth,"locus YOR329C, strain SCD5, active compounds read low",0.981
same,normalized growth,"locus YPL031C, strain PHO85, active compounds read low",0.908
same,normalized growth,"locus YPL153C, strain RAD53, active compounds read low",0.877
same,normalized growth,"locus YPL204W, strain HRR25, active compounds read low",0.883
same,normalized growth,"locus YPL209C, strain IPL1, active compounds read low",0.972
same,normalized growth,"locus YPL256C, strain CLN2, active compounds read low",0.844 (active)
same,normalized growth,"locus YPR025C, strain CCL1, active compounds read low",0.979
same,normalized growth,"locus YPR106W, strain ISR1, active compounds read low",0.969
same,normalized growth,"locus YPR111W, strain DBF20, active compounds read low",0.935
same,normalized growth,"strain NNK1, active compounds read low",0.951
same,normalized growth,"strain TSCII, active compounds read low",0.958
Cc1cccc(NC(=O)c2ccccc2)c1,normalized growth,[3],0.961
same,normalized growth,[4],0.958
same,normalized growth,[1],0.991
same,normalized growth,[5],0.974
same,normalized growth,[6],0.945
same,normalized growth,[7],0.951
same,normalized growth,"locus YGR229C, strain SMI1, active compounds read low",0.977
same,normalized growth,[2],0.827
same,normalized growth,[8],0.937
same,normalized growth,"locus YJL187C, strain SWE1, active compounds read low",0.946
same,normalized growth,[9],0.952
same,normalized growth,[10],0.913
same,normalized growth,[11],0.988
same,normalized growth,[12],0.809
same,normalized growth,[13],0.981
same,normalized growth,[14],0.897
same,normalized growth,[15],0.854
same,normalized growth,[16],0.924
same,normalized growth,[17],0.967
same,normalized growth,[18],0.973
same,normalized growth,[19],0.992
same,normalized growth,[20],0.973
same,normalized growth,[21],0.887
same,normalized growth,[22],0.98
same,normalized growth,[23],0.951
same,normalized growth,[24],0.971
same,normalized growth,[25],0.91
same,normalized growth,[26],0.798
O=c1cc(-c2ccccc2)[nH]c2nc(Cl)ccc12,normalized growth,"locus YAL040C, strain CLN3, active compounds read low",0.964
same,normalized growth,"locus YCL061C, strain MRC1 (second series), active compounds read low",1
same,normalized growth,[5],1.01
same,normalized growth,"locus YDR363W, strain ESC2, active compounds read low",0.979
same,normalized growth,"locus YER002W, strain NOP16, active compounds read low",1.03
same,normalized growth,[19],0.962
same,normalized growth,"locus YNL175C, strain NOP13, active compounds read low",0.989
same,normalized growth,"locus YNL197C, strain WHI3, active compounds read low",1.01
same,normalized growth,"locus YNL224C, strain SQS1, active compounds read low",0.977
same,normalized growth,"locus YOR083W, strain WHI5 (second series), active compounds read low",0.989
same,normalized growth,[24],0.997
same,normalized growth,[25],1
O=C(Nc1cc(-c2ccccc2)[nH]n1)c1ccccc1,normalized growth,[3],0.938
same,normalized growth,[4],0.947
same,normalized growth,[1],0.935
same,normalized growth,"locus YDL134C, strain PPH21, active compounds read low",0.923
same,normalized growth,[5],1.03
same,normalized growth,[6],0.867 (active)
same,normalized growth,[7],0.936
same,normalized growth,[2],0.619 (active)
same,normalized growth,[8],0.913
same,normalized growth,[9],0.919 (active)
same,normalized growth,[10],0.902
same,normalized growth,[11],0.89 (active)
same,normalized growth,[12],0.719 (active)
same,normalized growth,[13],0.982
same,normalized growth,[14],0.634 (active)
same,normalized growth,[15],0.79 (active)
same,normalized growth,[16],0.888
same,normalized growth,[17],0.968
same,normalized growth,[27],0.492 (active)
same,normalized growth,[19],0.973
same,normalized growth,[20],0.946
same,normalized growth,[21],0.844
same,normalized growth,[22],0.988
same,normalized growth,[23],0.867 (active)
same,normalized growth,"locus YOL006C, strain TOP1, active compounds read low",0.63 (active)
same,normalized growth,[24],0.907
same,normalized growth,[25],0.865
same,normalized growth,[26],0.488 (active)
Cc1cc(NS(=O)(=O)c2ccc(NC(=O)c3ccccc3)cc2)no1,normalized growth,[3],0.988
same,normalized growth,[4],0.995
same,normalized growth,[1],0.979
same,normalized growth,[5],1.03
same,normalized growth,[6],1.03
same,normalized growth,[7],0.984
same,normalized growth,[2],1.03
same,normalized growth,[8],1.01
same,normalized growth,[9],0.983
same,normalized growth,[10],0.992
same,normalized growth,[12],1.02
same,normalized growth,[13],1.02
same,normalized growth,[14],1.05
same,normalized growth,[15],0.986
same,normalized growth,[16],1.02
same,normalized growth,[17],1.01
same,normalized growth,[18],0.916
same,normalized growth,[27],1.03
same,normalized growth,[19],1
same,normalized growth,[20],1
same,normalized growth,[21],1
same,normalized growth,[22],1.01
same,normalized growth,[23],1
same,normalized growth,[24],1.03
same,normalized growth,[25],1.02
same,normalized growth,[26],0.991
